Results from the supplement of paper PMC12282887.
± gives the standard deviation of the averaged measurements.

Test system: E. coli BW25113 marRABp lux reporter
Experiment: promoter activity interaction Z-score (Lux/OD deviation from empty-vector control); higher = stronger promoter induction by the compound
Protocol: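 E. coli BW25113 (wild type or ΔmarA/ΔsoxS/Δrob) carrying pTU175 luxCDABE promoter reporters was grown in LB in 384-well plates at 37°C with each of 94 compounds at 4 two-fold concentrations, in biological duplicates. Luminescence and OD600 were read every 30 min for 12 h and integrated as AUC over 8 h (0-8 h WT, 1-9 h mutants). Lux AUC was divided by OD AUC; the interaction score is the residual of a Huber robust fit of each promoter against the empty-vector control, then Z-transformed per promoter.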

SMILES | promoter activity interaction Z-score (0.47 µg/ml, genetic background: wild type) | promoter activity interaction Z-score (0.47 µg/ml, genetic background: ΔmarA) | promoter activity interaction Z-score (0.47 µg/ml, genetic background: Δrob) | promoter activity interaction Z-score (0.47 µg/ml, genetic background: ΔsoxS) | promoter activity interaction Z-score (0.93 µg/ml, genetic background: wild type) | promoter activity interaction Z-score (0.93 µg/ml, genetic background: ΔmarA) | promoter activity interaction Z-score (0.93 µg/ml, genetic background: Δrob) | promoter activity interaction Z-score (0.93 µg/ml, genetic background: ΔsoxS) | promoter activity interaction Z-score (1.9 µg/ml, genetic background: wild type) | promoter activity interaction Z-score (1.9 µg/ml, genetic background: ΔmarA) | promoter activity interaction Z-score (1.9 µg/ml, genetic background: Δrob) | promoter activity interaction Z-score (1.9 µg/ml, genetic background: ΔsoxS) | promoter activity interaction Z-score (3.7 µg/ml, genetic background: wild type) | promoter activity interaction Z-score (3.7 µg/ml, genetic background: ΔmarA) | promoter activity interaction Z-score (3.7 µg/ml, genetic background: Δrob) | promoter activity interaction Z-score (3.7 µg/ml, genetic background: ΔsoxS) | promoter activity interaction Z-score (11.9 µg/ml, genetic background: wild type) | promoter activity interaction Z-score (11.9 µg/ml, genetic background: ΔmarA) | promoter activity interaction Z-score (11.9 µg/ml, genetic background: Δrob) | promoter activity interaction Z-score (11.9 µg/ml, genetic background: ΔsoxS) | promoter activity interaction Z-score (23.7 µg/ml, genetic background: wild type) | promoter activity interaction Z-score (23.7 µg/ml, genetic background: ΔmarA) | promoter activity interaction Z-score (23.7 µg/ml, genetic background: Δrob) | promoter activity interaction Z-score (23.7 µg/ml, genetic background: ΔsoxS) | promoter activity interaction Z-score (47.4 µg/ml, genetic background: wild type) | promoter activity interaction Z-score (47.4 µg/ml, genetic background: ΔmarA) | promoter activity interaction Z-score (47.4 µg/ml, genetic background: Δrob) | promoter activity interaction Z-score (47.4 µg/ml, genetic background: ΔsoxS) | promoter activity interaction Z-score (94.8 µg/ml, genetic background: wild type) | promoter activity interaction Z-score (94.8 µg/ml, genetic background: ΔmarA) | promoter activity interaction Z-score (94.8 µg/ml, genetic background: Δrob) | promoter activity interaction Z-score (94.8 µg/ml, genetic background: ΔsoxS)
CC1(C)S[C@@H]2[C@H](NC(=O)Cc3ccccc3)C(=O)N2[C@H]1C(=O)O [Penicillin G] | -0.0595 ± 0.01 | -0.219 ± 0.31 | -0.0723 ± 0.22 | 0.0424 ± 0.095 | 0.124 ± 0.25 | -0.178 ± 0.24 | -0.0814 ± 0.19 | 0.103 ± 0.11 | -0.36 ± 0.024 | -0.244 ± 0.026 | -0.221 ± 0.14 | 0.0691 ± 0.16 | -0.195 ± 0.22 | -0.122 ± 0.053 | 0.035 ± 0.11 | -0.0494 ± 0.053 | – | – | – | – | – | – | – | – | – | – | – | – | – | – | – | –
NCCc1ccc(O)c(O)c1 [Dopamine] | – | – | – | – | – | – | – | – | – | – | – | – | – | – | – | – | 0.0994 ± 0.32 | -0.339 ± 0.18 | -0.285 ± 0.05 | -0.021 ± 0.064 | -0.265 ± 0.15 | 0.159 ± 0.52 | 0.121 ± 0.22 | -0.3 ± 0.046 | 0.113 ± 0.12 | -0.369 ± 0.073 | -0.155 ± 0.3 | -0.126 ± 0.099 | -0.305 ± 0.37 | 0.217 ± 1.1 | -0.642 ± 0.091 | -0.61 ± 0.21
